The values that follow come from PubChem BioAssay (NCATS).

Each structure is given as a SMILES string. Inconclusive results are not listed. The source made the active and inactive calls. Calls follow the shape of the dose curve; as a rule, active = well fitted inhibition curve with a large enough effect; inconclusive = small, poorly fitted or top-dose-only effect; inactive = flat fitted curve, though single readings scatter.

Lysine-specific demethylase 5B (Homo sapiens), sequence (Q9UGL1 whole entry, looked up): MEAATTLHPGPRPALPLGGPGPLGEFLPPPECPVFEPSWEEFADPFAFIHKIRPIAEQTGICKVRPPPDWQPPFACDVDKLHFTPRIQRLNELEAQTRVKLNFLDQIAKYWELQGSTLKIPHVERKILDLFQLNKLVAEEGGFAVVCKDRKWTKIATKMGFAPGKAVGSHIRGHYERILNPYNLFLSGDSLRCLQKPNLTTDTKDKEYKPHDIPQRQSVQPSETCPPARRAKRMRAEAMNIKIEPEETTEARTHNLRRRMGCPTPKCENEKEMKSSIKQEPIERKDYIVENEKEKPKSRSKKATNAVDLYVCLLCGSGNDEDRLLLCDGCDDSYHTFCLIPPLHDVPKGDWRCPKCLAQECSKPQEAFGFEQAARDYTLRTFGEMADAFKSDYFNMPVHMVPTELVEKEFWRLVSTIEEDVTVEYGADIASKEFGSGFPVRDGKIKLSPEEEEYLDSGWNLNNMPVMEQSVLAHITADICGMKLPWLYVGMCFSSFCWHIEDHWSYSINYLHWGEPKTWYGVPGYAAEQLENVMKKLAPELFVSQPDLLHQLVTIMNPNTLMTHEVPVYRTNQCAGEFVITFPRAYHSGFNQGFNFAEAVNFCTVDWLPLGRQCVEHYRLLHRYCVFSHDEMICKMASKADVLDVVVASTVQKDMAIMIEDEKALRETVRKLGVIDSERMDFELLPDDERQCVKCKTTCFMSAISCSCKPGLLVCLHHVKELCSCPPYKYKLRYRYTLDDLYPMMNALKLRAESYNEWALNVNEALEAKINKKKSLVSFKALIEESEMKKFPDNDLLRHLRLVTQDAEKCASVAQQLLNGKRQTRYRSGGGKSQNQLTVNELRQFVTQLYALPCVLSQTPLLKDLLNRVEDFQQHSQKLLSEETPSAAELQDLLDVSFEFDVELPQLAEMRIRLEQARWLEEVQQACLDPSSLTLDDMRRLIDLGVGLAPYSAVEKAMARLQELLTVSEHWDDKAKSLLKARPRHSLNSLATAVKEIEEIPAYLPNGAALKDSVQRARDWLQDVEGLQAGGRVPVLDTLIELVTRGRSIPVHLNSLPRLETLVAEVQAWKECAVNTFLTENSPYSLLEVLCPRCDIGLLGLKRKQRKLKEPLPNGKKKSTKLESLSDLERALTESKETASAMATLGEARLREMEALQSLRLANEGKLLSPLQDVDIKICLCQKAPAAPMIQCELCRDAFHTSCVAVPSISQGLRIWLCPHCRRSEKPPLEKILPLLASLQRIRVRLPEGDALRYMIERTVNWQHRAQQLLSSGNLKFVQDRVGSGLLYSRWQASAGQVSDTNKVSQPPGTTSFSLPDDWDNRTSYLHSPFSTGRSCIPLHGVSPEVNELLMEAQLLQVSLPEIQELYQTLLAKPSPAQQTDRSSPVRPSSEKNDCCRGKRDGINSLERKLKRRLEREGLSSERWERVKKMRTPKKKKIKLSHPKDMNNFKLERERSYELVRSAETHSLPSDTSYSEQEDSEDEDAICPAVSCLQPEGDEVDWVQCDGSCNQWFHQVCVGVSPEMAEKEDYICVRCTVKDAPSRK

The assay addresses Lysine-specific demethylase 5B (Homo sapiens) (UniProt Q9UGL1). The assay is described as follows: Optimization screen for KDM5B Histone Demethylases FDH coupled qHTS against the LOPAC library (AID 1347166). Also: 0% is about no effect. Conditions: KDM5B demethylation, FDH-coupled NADH fluorescence (FDH is formaldehyde dehydrogenase); at 57.5 µM (top of the series). In outline:
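KDM5BDeltaAP (200nM final) preincubated 10 min with compound, then 12.5uM H3K4Me3, 25uM a-ketoglutarate, ascorbate, Fe(II), NAD+ and FDH added; 50mM HEPES pH 7.5, 0.01% Tween-20. NADH fluorescence (340/450 nm) change over 30 min, room temperature.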
(In general: Quantitative high-throughput screening tests each substance at several concentrations.)
As for `N=S(=O)(O)Cc1noc2ccccc12`, the activity, negative = inhibition is 3.62% (inactive). Turning to `Oc1ccc(/C=C/c2ccc(/C=C/c3ccc(O)cc3)c(Br)c2)cc1`, the activity, negative = inhibition is 662% (inactive). The figure for `CN(C)S(=O)(=O)c1ccc2c(c1)/C(=C/c1cc3c([nH]1)CCCC3)C(=O)N2` is -8.97% (inactive). The figure for `Cc1ccc([N+](=O)[O-])cc1S(=O)(=O)N(C)C` is -0.674% (inactive); for `COc1ccc2c(c1)c(CC(=O)O)c(C)n2C(=O)c1ccccc1` it is 5.12% (inactive). The figure for `CC#CCOC(=O)c1c(C)nc2sc3c(c2c1N)CCC(O)C3` (centres undefined) is -10.9% (inactive); for `O=C(O)C1CCNCC1` it is -5.33% (inactive). For the compound `NC(N)=[N+]1CCc2ccccc2C1`, the activity, negative = inhibition was 2.33% (inactive). The figure for `NC(Cc1cccc(-c2ccccc2CP(=O)(O)O)c1)C(=O)O` (centres undefined) is -9.93% (inactive); for `NC(=O)CNCCC(c1ccccc1)c1ccccc1` it is 2.72% (inactive); for `COc1ccc2c(c1)CCC1C2CC[C@@]2(C)C1CC[C@@H]2NCCCCCCN1C(=O)C=CC1=O` (some centres undefined) it is -20.3% (inactive).

Regarding `NCC(O)C1CCCCCCC1` (centres undefined), the activity, negative = inhibition was -4.79% (inactive). The figure for `CC(N)=NCCCC[C@@H](N)C(=O)O` is -21.9% (inactive); for `CC(C)C[C@H](NC(=O)C1OC1C(=O)O)C(=O)NCCCCN=C(N)N` (some centres undefined) it is 0.286% (inactive); for `CNc1ncnc2c1ncn2[C@H]1C[C@H](OP(=O)(O)O)[C@@H](COP(=O)(O)O)O1` it is -15.5% (inactive). The figure for `O=C1C2C=CC=CC2=NC(=S)N1CCN1CCC(=C(c2ccc(F)cc2)c2ccc(F)cc2)CC1` (centres undefined) is -6.14% (inactive); for `O=C(O)/C=C/c1cnc[nH]1` it is -28.2% (inactive). As to `CCCCCCC/C=C\CCCCCCCCC(=O)O`, the activity, negative = inhibition was -29.9% (inactive). The figure for `C=CC[C@H](N)C(=O)O` is -4.4% (inactive). The figure for `N[C@@H](Cc1ccc(O)c(I)c1)C(=O)O` is -7.59% (inactive); for `CC(C)C[C@H](NC(=O)[C@H](O)[C@H](N)Cc1ccccc1)C(=O)O` it is -4.3% (inactive); for `Nc1ccc2c3c(cccc13)C(=O)NC2=O` it is -16.6% (inactive).

For the compound `COc1ccc(-c2ccc(N)[n+](CCCC(=O)O)n2)cc1`, the activity, negative = inhibition was -3.69% (inactive). The figure for `CSC(N)=NCCC[C@H](N)C(=O)O` is -3.11% (inactive). The figure for `C=CCNc1ncnc2ccc(Br)cc12` is -0.201% (inactive). The figure for `NC1(C(=O)O)CC1` is -7.89% (inactive); for `c1ccc(C2CN3CCSC3=N2)cc1` (centres undefined) it is -3.45% (inactive). Consider `NC1CONC1=O` (centres undefined), for which the activity, negative = inhibition was -3.54% (inactive). As to `CCCOC(=O)c1c(-c2ccccc2)nc(CC)c(C(=O)SCC)c1CCC`, the activity, negative = inhibition is -14.4% (inactive). On to `N[C@@H](Cc1ccc(F)cc1)C(=O)O`, for which the activity, negative = inhibition is -14.8% (inactive). The figure for `Fc1ccc(CN(C2=NCCN2)c2c(Cl)cccc2Cl)cc1` is 2.64% (inactive); for `Cc1cccc(C)c1OCC(N)C(C)C` (centres undefined) it is -17.4% (inactive). The figure for `C#CC(N)CCC(=O)O` (centres undefined) is -0.625% (inactive); for `CCOC(=O)C12CC1/C(=N/O)c1ccccc1O2` (centres undefined) it is -9.53% (inactive). Take `OC[C@H]1NC[C@@H](O)[C@@H]1O`: the activity, negative = inhibition is 1.64% (inactive). For the compound `Oc1ccc(Cn2cc[nH]c2=S)cc1`, the activity, negative = inhibition is -15.9% (inactive). With `Cc1nc(N=Nc2ccc(C(=O)O)cc2)c(COP(=O)(O)O)c(C=O)c1O`, the activity, negative = inhibition is -12.4% (inactive).

Take `Cc1ccccc1/C=C/C1=NCCN1`: the activity, negative = inhibition is -11.5% (inactive). `CC1=C(C(=O)O)N2C(=O)[C@@H](NC(=O)C(N)C3=CCC=CC3)[C@H]2SC1` (some centres undefined): the activity, negative = inhibition was -22.8% (inactive).
